According to PubChem BioAssay AID374 (University of Pittsburgh Molecular Library Screening Center, 2006):
In all, about 65,000 compounds went through this assay and about 100 (0.15%) were called active. This is one part of a sample in which actives are shown more often than they occur.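 The calls were made as follows: active = inhibition above about 50% (limit read from the data); inconclusive = inhibition over screen mean plus 3 SD, below that limit; inactive = the rest.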

Target: Dual specificity protein phosphatase 1 (Homo sapiens) (UniProt P28562)
Sequence (P28562 whole entry, looked up): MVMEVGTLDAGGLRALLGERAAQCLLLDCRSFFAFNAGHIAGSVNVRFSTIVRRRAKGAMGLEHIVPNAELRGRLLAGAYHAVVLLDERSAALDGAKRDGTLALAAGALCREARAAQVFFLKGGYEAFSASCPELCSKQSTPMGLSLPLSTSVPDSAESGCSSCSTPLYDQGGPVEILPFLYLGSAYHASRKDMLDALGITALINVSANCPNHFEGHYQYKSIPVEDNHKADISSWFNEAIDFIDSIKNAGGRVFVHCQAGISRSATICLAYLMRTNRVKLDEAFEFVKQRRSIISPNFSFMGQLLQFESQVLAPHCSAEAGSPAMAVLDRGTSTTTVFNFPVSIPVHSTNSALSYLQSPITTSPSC
Assay: blockers of human DUSP1 activity – biochemical, in vitro, primary screen (AID 374);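 also: 0% = DMSO max control wells and 100% = wells with enzyme stopped by NaOH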
Settings: recombinant MKP-1, OMFP hydrolysis fluorescence; active compounds read high;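 compounds tested at a single concentration somewhere between 10 and 100 µM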

inhibition, inactive:
S=C1SCN(CCN2CCOCC2)CN1Cc1ccccc1 22.5%
CC(C)=C(NC(=O)c1ccco1)C(=O)NCCc1nc2ccccc2[nH]1 -31.3%
CC1=NCCN1S(=O)(=O)c1ccc(Br)c(C)c1 -0.35%
CC(=O)OCc1cc(=O)n(C)c(=O)n1C 15.5%
O=C(Cn1nnc(-c2ccc(CN3CCOCC3)cc2)n1)NC1CCCCC1 -10.1%
CCOc1ccc(NC(=O)Nc2ccc(N(C)C(C)=O)cc2)cc1 6.8%
CC(=O)N(CN1C(=O)C2CC=CCC2C1=O)c1cccc(Cl)c1 (configuration not stated) 4.23%
Cc1cccc(N2CCN(C(c3ccccc3)c3nnnn3CC3CCCO3)CC2)c1C (configuration not stated) 20.8%
O=C(CCC(=O)N1CCN(S(=O)(=O)c2ccccc2)CC1)NC1CCCc2ccccc21 (configuration not stated) 28.7%
CCc1ccccc1NC(=O)CSc1nnc([C@@H](NC(=O)OC(C)(C)C)C(C)CC)o1 (some centres not stated) 27.6%
CC1=NC2(CCCc3c2no[n+]3[O-])N(O)C1(C)C (configuration not stated) 10.4%
CN1C(=O)c2ccc(NC(=O)C3CCCCC3)cc2C1=O 16.2%
COc1ccccc1-n1cnc2cc(NS(=O)(=O)c3ccccc3)ccc21 -7.71%
CCN(CCCNC(=O)C1CCN(S(=O)(=O)c2cnc[nH]2)CC1)c1ccccc1 -3.93%
CC(C)Cn1c(CCC(=O)O)ccc1-c1cccs1 -3.65%
Cc1nc2nc3c(cn2n1)C(=O)CC(c1ccccc1)C3 (configuration not stated) -8.11%
CCN(CC)S(=O)(=O)c1cccc(C(=O)Nc2cc(C)nn2-c2nc(C)cc(C)n2)c1 -26.4%
COC(=O)[C@H](CCSC)NC(=O)Nc1ccc(OC)cc1 -29.3%
COc1ccc(-n2ncc3c(N4CCc5ccccc54)ncnc32)cc1 -0.04%
CCOc1cc(/C=N/n2cnnc2)c(Br)cc1O -7.39%
COc1ccc(NC(=O)C2CCCN(S(=O)(=O)c3cccc4cccnc34)C2)cc1OC (configuration not stated) 6.18%
O=C(O)c1ccc(COCC(F)(F)F)cc1 5.73%
O=C(Oc1cccnc1)c1cc2ccccc2oc1=O 10.3%
COc1ccc(NC(=O)c2c(SC)nsc2SC)cc1 0.33%
C=C(C)Cn1c(N2CCCC2)nc2c1c(=O)[nH]c(=O)n2C 4.46%
CCCC(=O)Nc1c(O)c2ccccc2[nH]c1=O 24%
Cc1nn(CC(=O)Nc2ccc3c(c2)nc(CN2CCCCC2)n3C)c(=O)c2ccccc12 21.5%
CC1Cn2c(nnc2-c2cccs2)S1 (configuration not stated) -6.93%
Cc1cccc(N)c1SC1CCCCC1O (configuration not stated) -21.7%
CC(C)(C)n1nc2c(c1NC(=O)c1ccc(S(=O)(=O)N3CCCC3)cc1)CS(=O)C2 (configuration not stated) 1.54%
Cc1cccc(C)c1NC(=O)N1CC=C(n2c(=O)[nH]c3ccccc32)CC1 -1.96%
COc1ccc(S(=O)(=O)N2CCCC2)c(C)c1C 2.42%
CCCN1C(=O)C(NS(=O)(=O)c2ccc(N)cc2)(C(F)(F)F)C(C(=O)OC)=C1C (configuration not stated) 7.02%
COc1cccc(C2/C(=C(/O)c3ccc(F)cc3)C(=O)C(=O)N2CCN(C)C)c1 (configuration not stated) 3.73%
CCOc1ccc(C(=O)NC2CCN(S(=O)(=O)CC)CC2)cc1 -10.3%
CCN(CC(=O)NC(C)C)C(=O)CCNC(=O)c1ccc(Cl)cc1 24.3%
COC(C)(C)[C@]12CC(O)(C(C)C)ON1[C@H]1CCCCC1N2O (some centres not stated) -23.5%
COc1ccc(S(=O)(=O)N2CCCC(C(=O)Nc3ccc(NC(=O)c4ccccn4)cc3)C2)cc1 (configuration not stated) 32.2%
Cc1ccc(-n2nc3c(c2NC(=O)c2ccc4c(c2)OCO4)CSC3)c(C)c1 28.8%
COc1ccc(C(c2nnnn2Cc2cccs2)N2CCN(c3ccccc3)CC2)cc1OC (configuration not stated) -17.2%
CC/C(=N\O)C(C)(C)/[N+]([O-])=C/c1ccc(Br)cc1 4.53%
Cc1cc(N2C(=O)c3ccc(C(=O)NCc4ccccc4)cc3C2=O)no1 6.5%
O=C(CCS(=O)(=O)Cc1ccccc1F)NCCCN1CCCCC1 5.21%
O=C(NCc1ccco1)c1cc(-c2cccnc2)nc2ccc(Cl)cc12 18.9%
COc1cccc(-n2c(Cc3cc(=O)[nH]c(=O)[nH]3)nnc2SCC(=O)Nc2ccccc2)c1 6.14%
CCOC(=O)N1CCN(C(=O)CN(c2ccc(C)c(C)c2)S(=O)(=O)c2ccccc2)CC1 12.6%
C=CCn1c(COc2ccccc2F)nnc1SCC(=O)N1CC(=O)Nc2ccccc21 2.2%
Cn1c(SCc2c(F)cccc2Cl)nnc1-c1cnccn1 4.26%
Cc1c(C)c2cc3c4c(oc3c(C)c2oc1=O)CCCC4 10%
O=C(Oc1ccc2c(c1)CCC2)N1CCOCC1 -9.77%
CC1(C)CC(=O)C=C(NCCCN2CCCC2=O)C1 -21.7%
COc1ccc(-c2nnc(SCC(=O)c3ccco3)n2-c2ccccc2)cc1 1.42%
COCCOC(=O)C1=C(C)N=c2s/c(=C\c3cccs3)c(=O)n2C1c1cccs1 (configuration not stated) -3.72%
Cn1c(CNC(=O)C(C)(C)C)nc2ccccc21 4.69%
Cc1ccc(CNC(=O)C2CCCN(S(C)(=O)=O)C2)cc1 (configuration not stated) 4.5%
CC(C)CNC(=O)C1CCCN(S(=O)(=O)c2ccc(-n3cnnn3)cc2)C1 (configuration not stated) 10.4%
CCOC(=O)N1CCN(C(=O)c2ccc(CN(c3ccc(C)c(C)c3)S(C)(=O)=O)cc2)CC1 6.83%
CC1CCCCN1CC(=O)NCc1ccc2c(c1)OCO2 (configuration not stated) 11.8%
CSC1=NCCN1C(=O)c1ccc(S(=O)(=O)N2CCOCC2)cc1 -8.44%
COc1ccc(OC)c2sc(NC(=O)C3COc4ccccc4O3)nc12 (configuration not stated) 10.2%
CC(C)[C@H](NC(=O)Nc1ccc(S(N)(=O)=O)cc1)C(=O)O -4.12%
COc1ccc(OCC(=O)N2CCN(C(=O)COc3ccccc3)CC2)cc1 3.4%
Cn1c(=O)c(C(=O)Nc2ncccn2)c(O)c2ccccc21 1.1%
Cn1c(C(=O)N2CCC(C(N)=O)CC2)cc2c(=O)n(C)c3ccccc3c21 8.99%
CCOC(=O)N1CCN(CC(=O)c2c(C)[nH]c3ccccc23)CC1 1.62%
CCCc1[nH]nc2c1C(c1c(C)nn(-c3ccccc3)c1Cl)C(C#N)=C(N)O2 (configuration not stated) -4.58%
Nc1ncc(-c2cc3ccccc3oc2=O)s1 -7.46%
Cc1ccc(-c2noc(CCC(=O)Nc3ccccc3N3CCN(C)CC3)n2)cc1 -3.7%
Cc1n[nH]c(C)c1S(=O)(=O)N1CCCC(C(=O)NCC2COc3ccccc3O2)C1 (configuration not stated) 2.75%
COC(=O)C1=C(C)NC(=O)NC1/C=C/c1ccccc1 (configuration not stated) -8.21%
Cn1cccc1C(=O)NC(=O)COC(=O)Cc1coc2ccc3ccccc3c12 31.4%
CNC(=O)Nc1cc(C(C)(C)C)no1 -18.9%
COC(=O)C1C(=O)CC(C)(O)C(C(=O)OC)C1c1ccc2c(c1)OCO2 (configuration not stated) 4.11%
COc1ccccc1NC(=O)C1=C(C)NC2=C(C(=O)CCC2)C1c1ccc(C)o1 (configuration not stated) 11.7%
CCC(=O)c1cc2c(cc1NC(=O)c1cccs1)OCCO2 1.58%
O=C(CSc1nnc(-c2ccco2)n1-c1ccccc1)NCCc1ccccc1 -9.86%
Cc1cc(C)c2c(c1)cc(C)c1nnc(SCC(=O)Nc3cc(C)on3)n12 8.08%
CC(CN1CCCCC1)OC(=O)c1ccccc1Cl (configuration not stated) -18.9%
Cc1nnc(NC(=O)CSc2nccn2-c2cccc(C)c2C)s1 -0.12%
COCCCNC(=O)CCc1nc2cccnc2n1Cc1ccc(OC)cc1 2.57%
c1csc(CN2CCN(Cc3cccs3)C2c2cccs2)c1 -1.36%
COc1ccc(F)cc1S(=O)(=O)Nc1ccc2c(c1)OCO2 12.4%
CCC(=O)Nc1ccccc1N1CCN(S(C)(=O)=O)CC1 6.41%
CC(C)C[C@H](NC(=O)Nc1cccc(C(F)(F)F)c1)C(=O)O -11.4%
Fc1ccc(OCc2nn3c(Cn4nnc5ccccc54)nnc3s2)cc1 17.2%
Cc1nnc(SCC(=O)N2CCc3ccccc32)n1-c1ccccc1 17.3%

inhibition, active:
Cc1cccc(N2CCN(C(=O)c3cc4c(=O)[nH]c5ccccc5c4n3C)CC2)c1C 50.9%
